MPTP block: permeability transition pore inhibition. inhibition, % at 10 µM. hit rate 1.4% among 360,000. isolated mouse mitochondria, Ca2+ swelling absorbance, 30 min. AID 602449;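 active = inhibition of 50% or more, scaled per plate between neutral and stimulator controls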;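 also: 0% = DMSO wells given calcium and 100% = 1 mM EGTA wells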
Mdm2-MdmX inh: human Mdm2/MdmX binding inhibition. O15151+Q00987. hit rate 3% among 330,000. AID 485346. inhibition, % at 8 µM. SaOS-2 split-luciferase Mdm2/MdmX complementation, luminescence;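 active = inhibition of at least 50% at 8 µM in the primary screen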
SKKanGAS inh: inhibitors of SKKanGAS S. pyogenes growth in kanamycin (SK-promoter or general growth effect); BacTiter-Glo, 6 h; inhibition, % at 7.5 µM; hit rate 1.3% among 300,000;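 active = mean replicate score, as percent of positive control median, at least 50; inconclusive = mean below 50 but one replicate at or above 50; inactive = mean and every replicate below 50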;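 also: strain carries kanamycin resistance gene driven by streptokinase promoter and grows in 40 µg/ml kanamycin; loss of luminescence reflects streptokinase promoter inhibition or plain growth inhibition; 0% = median of DMSO wells and 100% = positive control at its reference dose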
Beta apoptosis: beta cell apoptosis inhibition; INS-1E cytokine-induced death, ATP luminescence, 48 h; percent of positive-control rescue, neutral wells zero; protection from apoptosis, % (test concentration not listed); hit rate 0.8% among 300,000;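 active = Every replicate reaches about 75%, or at least half do and their mean reaches it too, limit read from the data; inconclusive = At least half of replicates reach the limit but their mean does not; inactive = Under half of replicates reach the limit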;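 also: 0% = cytokine-treated negative control wells and 100% = positive control rescue; higher means more ATP so stronger rescue from cytokine killing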
Calb FLC: C. albicans growth modulation with fluconazole; growth inhibition, % (concentration not given with the values); C. albicans CaCi-2 (fluconazole-resistant clinical isolate) + fluconazole, Alamar Blue growth, 48 h; hit rate 0.57% among 300,000;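 active = growth inhibition above about 58% in most replicates, limit read from the data, passing the limit was not always enough; inconclusive = exactly half the replicates above a set limit; inactive = most replicates below a set limit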;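 also: all wells also contain fluconazole at 8 µg/ml as a sub-toxic cotreatment; 0% = median of DMSO wells and 100% = median of geldanamycin control wells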
CSC inhib: blocks cancer stem cells. cancer stem cell-like cells viability, luminescence. inhibition, % at 7.5 µM. hit rate 1.1% among 300,000; in the data active = inhibition above about 75%; inconclusive = no clear call, values can overlap the other calls; tested in HMLE shEcad cells
Mdm2 MdmX conf: confirmation of human Mdm2/MdmX interaction inhibitors; hit rate 55% among 10,000; shares compounds with Mdm2-MdmX inh; Mdm2-MdmX binding, luminescent assay; inhibition, % at 8 µM; in the data active = inhibition above about 40%
Full FLuc ctr: inhibits full-length luciferase, flagging false Mdm2/MdmX hits; inhibition, % at 8 µM; SaOS-2 full-length luciferase counterscreen, luminescence; shares compounds with Mdm2-MdmX inh; AID 504607; hit rate 77% among 6,200;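 active = mean inhibition at 8 µM reaching about 37%, which flags the compound as non-specific, limit read from the data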;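 also: p53-null SaOS-2 cells with luciferase driven by a doxycycline-inducible promoter; compound on cells about two nights before reading with doxycycline added after day one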
* = called active by the depositor; u = inconclusive; x = no result shown. Shown are actives, neighbours in structure and some others; about 5.4% of the full set was active somewhere.

SMILES	MPTP block	Mdm2-MdmX inh	SKKanGAS inh	Beta apoptosis	Calb FLC	CSC inhib	Mdm2 MdmX conf	Full FLuc ctr
CCOc1ccccc1Nc1nnc(SC(C)C(=O)Nc2nc(-c3ccccc3)cs2)s1 (stereo unspecified)	-0.8	86.0*	1.2	5.3	-6.6	24.3	78.7*	35.2
COc1ccc(C(=O)O/N=C(\N)Cc2ccc(Cl)c(Cl)c2)cc1OC	1.8	100.7*	0.6	6.9	2.5	-4.4	99.5*	26.9
C/C(=N\Nc1nc(C)cc(-c2ccccc2)n1)c1ccc(C)o1	-1.3	7.8	2.5	19.8	6.0	0.3	x	x
CCOC(=O)c1c(C)[nH]c(C(=O)N/N=C/c2cccc(OC)c2)c1C	23.3	52.6*	-6.3	-0.5	-15.4	49.9	39.1	x
Cn1nnnc1Sc1ncnc2scc(-c3ccc(C#N)cc3)c12	-0.1	87.2*	x	-39.9	x	43.8	78.6*	59.6*
COc1ccc(-c2cc3nc(CCl)[nH]c(=O)c3s2)cc1	-0.5	94.9*	u	3.7	32.9	42.9	29.9	x
CCOc1ncccc1C(=O)N1CCN(c2cc(Cl)ccc2C)CC1	1.0	61.2*	6.7	5.8	24.4	56.8	59.4*	81.2*
COc1ccc(-c2cc(C#N)nc(Cl)n2)cc1	2.7	68.2*	36.2	-6.2	-5.9	25.1	33.6	38.2*
CN(Cc1nc2ccccc2c(=O)[nH]1)C(=O)c1cccc(S(=O)(=O)N2CCCCCC2)c1	0.8	13.4	x	-1.4	x	x	x	x
CCOC(=O)Cc1csc(NC(=O)c2ccc(Br)cc2)n1	0.8	27.5	-3.4	x	-1.8	-5.1	x	x
COc1ccc2[nH]c(=O)c(COC(=O)c3cccs3)cc2c1	-0.6	-50.4	-2.1	-1.9	-3.9	-8.1	x	x
COC(=O)C(CSCc1ccccc1)NC(=O)CSc1nc(N)cc(=O)[nH]1 (stereo unspecified)	0.2	3.7	4.5	x	-1.4	6.4	x	x
Cc1cccc(C(=O)NCCc2nnc(SCC(=O)Nc3cccc(C(=O)O)c3)n2C)c1	-0.2	22.9	x	-5.7	-16.2	14.4	x	x
Cc1ccccc1NC(=S)NCc1ccc2[nH]c3c(c2c1)CCCC3	0.8	65.4*	9.5	x	-6.8	22.9	32.2	x
Cc1onc(-c2c(F)cccc2Cl)c1C(=O)NCc1ccccn1	-0.3	-3.8	-0.2	0.3	14.8	-15.1	x	x
Cc1nn(CCC#N)c(NC(=O)c2ccc(Cl)cc2Cl)c1P(=O)(Nc1ccc([N+](=O)[O-])cc1)N1CCOCC1 (stereo unspecified)	-3.6	1.9	2.6	1.3	-29.5	-9.5	x	x
COc1ccc(S(=O)(=O)NNC(=O)c2ccc([N+](=O)[O-])cc2)cc1	-1.1	5.4	5.1	-6.4	8.3	5.6	x	x
O=C1C2C3C=CC(C3=C(c3ccccc3)c3ccccc3)C2C(=O)N1CCO (stereo unspecified)	1.9	-7.0	4.6	-0.1	13.9	1.1	x	x
Cn1c(SCC(=O)Nc2ccccc2F)nnc1C1CCCCC1	-0.6	13.9	-2.8	x	-4.2	9.8	x	x
NS(=O)(=O)c1ccc2nc(NC(=O)c3ccc4ncsc4c3)sc2c1	-0.5	-8.8	0.5	-1.9	x	5.0	x	x
Cc1nn(Cc2c(F)c(F)c(F)c(F)c2F)c(C)c1NC(=O)c1ccc(COc2ccc(Cl)cc2Cl)o1	7.3	47.4	28.7	21.0	-9.5	36.7	x	x
CCOc1ccc2[nH]c(C(=O)N/N=C/c3ccc(OC)cc3)cc2c1	-0.3	53.2*	-0.4	34.3	49.8	50.5	56.0*	95.7*
C=CCn1c(SCC(=O)N(CC)C2CCS(=O)(=O)C2)nc2sc3c(c2c1=O)CCC3 (stereo unspecified)	3.4	-26.6	x	4.4	x	x	x	x
Cc1c(C(=O)OCC(=O)NCc2ccco2)oc2ccccc12	-2.9	28.3	x	-2.4	x	-6.1	x	x
CCn1c(SCC(=O)Nc2ccc(C(C)=O)cc2)nc2c([nH]c3ccccc32)c1=O	-1.0	62.2*	5.1	26.2	x	12.2	35.7	x
SMILES	MPTP block	Mdm2-MdmX inh	SKKanGAS inh	Beta apoptosis	Calb FLC	CSC inhib	Mdm2 MdmX conf	Full FLuc ctr
COc1cc(C(=O)NCCNC(=O)c2ccco2)cc(OC)c1OC	-1.1	x	x	x	x	x	x	x
COc1ccccc1CCNC(=O)C1CCN(c2nnc(C)c3c(C)n(-c4ccc(C)cc4)nc23)CC1	-2.1	88.7*	8.0	32.6	27.5	10.9	39.4	78.7*
O=C1C=C(N2CCOCC2)c2ccccc2C1=O	3.8	74.4*	34.2	103.6*	25.5	21.4	19.6	x
COc1ccc(S(=O)(=O)Nc2ccc3c(c2)OCCO3)cc1Cl	-0.8	17.5	-1.1	5.7	1.5	-6.3	x	x
CCOc1cccc(C(=O)Nc2cccc(-c3nnc(-c4ccc(C)cc4)o3)c2)c1	4.5	84.2*	-6.3	13.5	-2.2	68.9	8.4	x
CC(=O)c1c(C)oc2ccc(N(C(C)=O)S(=O)(=O)c3ccc(Cl)c([N+](=O)[O-])c3)cc12	-0.3	97.9*	9.4	-8.7	-2.6	35.5	95.5*	57.1*
O=c1[nH]c2cc3c(cc2cc1CN(Cc1cccnc1)C(=S)NCc1ccco1)OCO3	-1.1	3.7	0.0	0.0	-10.2	x	x	x
CCN(CCCNC(=O)CCNC(=O)Cn1cnc2ccccc2c1=O)c1ccccc1	-2.7	5.7	1.2	-6.4	0.7	-4.6	x	x
Cc1cccc(OCC(=O)Nc2ccc3c(C)cc(=O)oc3c2)c1	-0.1	16.3	-5.9	2.5	-6.9	-22.1	x	x
Cc1ccc(C)c(N=Nc2ccc(O)c3ncccc23)c1	3.8	97.0*	91.6*	88.0*	107.9*	103.4*	96.3*	50.6*
Clc1ccccc1CSc1nnc(-c2cccnc2)n1Cc1ccco1	-0.9	-45.3	2.7	-2.0	-11.5	-4.9	x	x
COc1ccc(C(=O)/C=C2/C(=O)Nc3ccccc32)c(OC)c1	0.0	86.0*	8.8	-5.2	15.5	75.3*	26.1	x
CCN(CC)S(=O)(=O)c1cccc(-n2c(O)c(C=Nc3ccccc3C(=O)O)c3ccccc3c2=O)c1	7.4	67.2*	35.9	-15.6	-2.9	34.9	67.7*	36.5*
Cc1ccc(-c2nc3c(c(=O)c4ccccc4n3C)c(=O)n2-c2ccc(F)cc2)cc1	5.3	13.7	24.4	3.9	11.7	-4.0	x	x

Compound activity: PubChem, several laboratories
